High-throughput results deposited in PubChem BioAssay by National Center for Advancing Translational Sciences (NCATS).
MARV entry inh: Marburg virus entry inhibition. Marburg virus pseudotyped entry inhibition, cell reporter. Potency, µM (doses to about 37.8 µM), for inactives: at the highest dose activity change, negative = inhibition, most hits filed as inhibitors. hit rate 1.8% among 300,000; calls by dose curve; tested in HEK293 cells; note: potency is the fitted concentration of half-maximal effect
HCMV inh: blocks human cytomegalovirus replication. HFF cells, HCMV-luciferase reporter, 72 h; stronger effect = lower value. AID 1259415. activity change, negative = inhibition, % at 57.5 µM. hit rate 4.5% among 410,000; in the data active = activity change below about -60%; inconclusive = no clear call, values can overlap the other calls; inactive = above about -39%
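Steps: HFFs plated, 16 h 37C; compounds added; HCMV-luciferase added to MOI 1 PFU/cell; 72 h 37C; OneGlo reagent, 5 min room temperature; luminescence read, normalized to controls.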
FMDV inh: blocks foot and mouth disease virus. Potency, µM (highest dose often 57.9 µM), for inactives: top-dose activity change, negative = inhibition, most hits filed as inhibitors. FMDV antiviral cell-based qHTS. hit rate 1.2% among 410,000. AID 1159524; calls by dose curve; tested in HEK293T cells; note: read-out not given here; potency is the fitted concentration of half-maximal effect; nearly all actives have a fitted effect of over 45% in size
LASV entry inh: blocks Lassa virus binding to or entry into cells; Potency, µM (top dose mostly 37.9 µM), without a hit: at the highest dose activity change, negative = inhibition, hits mostly inhibitors; AID 540256; Lassa virus pseudotype entry inhibition, cell reporter; hit rate 1.2% among 300,000; calls by dose curve; tested in HEK293 cells; note: potency is the fitted concentration of half-maximal effect; nearly all actives have a fitted effect of over 50% in size
VACV mCherry inh: vaccinia inhibition (mCherry reporter). Vaccinia virus mCherry reporter infection, fluorescence. Potency, µM (series often up to 36.5 µM), without a hit: at the highest dose activity change, negative = inhibition, hits mostly inhibitors. hit rate 0.63% among 310,000. AID 720579; calls by dose curve; tested in A549 cells; note: potency is the fitted concentration of half-maximal effect; nearly all actives have a fitted effect of over 35% in size
Vaccinia Venus: vaccinia inhibition (Venus reporter); Vaccinia virus Venus reporter expression, fluorescence; Potency, µM (top dose mostly 36.5 µM), for inactives: at the top dose activity change, negative = inhibition, usual class: inhibitors; hit rate 0.46% among 330,000; calls by dose curve; tested in A549 cells; note: potency is the fitted concentration of half-maximal effect; nearly all actives have a fitted effect of over 30% in size
An asterisk follows results filed as active; i = inactive; ? = inconclusive; nt = no result given; [ ] = dose if it differs, or a comment. Sampled rows, rich in hits. Any-hit rate of the full collection: about 6.5%. % is set by controls: 0 for no effect and ±100 for the full control effect.

SMILES	MARV entry inh	HCMV inh	FMDV inh	LASV entry inh	VACV mCherry inh	Vaccinia Venus
Cc1ccccc1OCc1nnc(SCc2cc(=O)c3cc(F)ccc3[nH]2)n1C	nt	-62*	?	-13%[46.1 µM]	-12%	-8%
O=C(Oc1ccccc1C(=O)Nc1ccccc1)c1ccccc1Br	-14%	-66*	-29%	-21%	?	?
Cc1cc(C)cc(OCC(=O)N/N=C/c2ccc([N+](=O)[O-])o2)c1	?	?	-10%	?	?	?
COc1cc(NC(=O)c2ccccc2Cl)ccc1NC(=O)c1ccco1	19%	53	16%	-23%	14µM*	?
CC(C)c1nnc(NC(=O)c2c(O)c3cccc4c3n(c2=O)CCC4)s1	-18%	-96*	-10%	22%	-23%	-12%
CC(=O)NCc1nnc2c3ccccc3c(-c3ccccc3)nn12	7%[46.1 µM]	21	1%	11%[46.1 µM]	i	-8%
Cc1ccc(C(=O)NCCn2cc(SCC(=O)Nc3cc(C)on3)c3ccccc32)cc1	-5%	-19	-13%	nt	i	-23%
Cc1oc2ccc(O)c(CN3CCCCCC3)c2c1C(=O)Nc1cccc(C(F)(F)F)c1	?	-86*	-29%	?	-3%	?
C(CCc1nn[nH]n1)CCC1CCCCC1	1%[46.1 µM]	-7	4%	9%[46.1 µM]	?	2%
Cc1ccc(O)c(C(=O)c2cnc3c(c2)COc2ccccc2-3)c1	20%[46.1 µM]	-66*	-28%	5%	-12%	-11%
COc1ccccc1NS(=O)(=O)c1cccc(C(=O)N2CCN(Cc3ccc4c(c3)OCO4)CC2)c1	?	41	-2%	-11%	i	-26%
COc1cc(/C=N/NC(=O)Cc2ccccc2)ccc1Oc1ccc([N+](=O)[O-])cc1[N+](=O)[O-]	2%	-62*	-11%	9%	nt	nt
O=c1[nH]c2ccccc2n1C1CCN(C(c2cc3ccccc3o2)c2nnnn2-c2ccc3c(c2)OCCO3)CC1 (stereo unspecified)	nt	-99*	35µM*	nt	?	?
Cc1nonc1C1CCCN1C(=O)c1cc(COc2ccc(F)cc2Cl)on1 (stereo unspecified)	nt	-17	0%	nt	?	-18%
CCC1CN(CCNC(=O)c2cscn2)Cc2cc(OC)ccc2O1 (stereo unspecified)	nt	nt	3%	nt	-9%	-4%
NC(=O)C1CCN(C(=O)CC(c2ccccc2)c2ccccc2)CC1	6%[46.1 µM]	32	1%	1%[46.1 µM]	-22%	-10%
Cc1nc(-c2ccc(NC(=O)c3ccccc3C)cc2)cs1	?	-12	-5%	?	?	?
C/C(=N\NC(=O)CNC(=O)c1ccc2c(c1)OCCO2)c1ccco1	-16%	24	23%	?	-13%	0%
CCN1C(=O)NC(c2cccc(C(F)(F)F)c2)C(C(C)=O)=C1C (stereo unspecified)	12%[14.2 µM]	nt	nt	?	nt	nt
Cc1ccc(S(=O)(=O)NCc2ccc(C(=O)N3CCN(c4ccccn4)CC3)cc2)cc1	?	-26	?	-24%	-26%	-25%
COc1ccc(C(=O)N2N=C(c3cccc(NS(C)(=O)=O)c3)CC2c2cccs2)cc1 (stereo unspecified)	2%[46.1 µM]	-24	5%	?	-25%	-25%
CC1CCCN(CCOCCOc2ccc(Br)cc2Cl)C1 (stereo unspecified)	16µM*	-64*	?	?	i	-23%
O=[N+]([O-])c1ccc(O)c(-c2cc(C(F)(F)F)nc(-c3ccccc3)n2)c1	3%	-101*	?	nt	nt	nt
COc1ccc(C(=O)CN2C(=O)c3ccccc3S2(=O)=O)cc1	?	-92*	5.6µM*	?	-2%	-14%
c1ccc(CC2CCN(c3nc4ccccc4n4nnnc34)CC2)cc1	16%	-102*	0%	2%	nt	-8%
SMILES	MARV entry inh	HCMV inh	FMDV inh	LASV entry inh	VACV mCherry inh	Vaccinia Venus
O=C(CCl)N1CCN2C(=O)c3ccccc3C12c1ccc(Cl)cc1 (stereo unspecified)	?	-115*	10µM*	-5%	4%	-5%
O=C(c1ccccc1)C(CN1CCCC1)c1ccccc1 (stereo unspecified)	7.1µM*	-103*	3.5µM*	7.9µM*	?	16µM*
COc1ccc(/C=C/c2nc3ccccc3n2C)cc1	?	-85*	1.8µM*	0.11µM*	?	?
COc1cc(/C=N/NC(=O)c2ccccc2O)ccc1OCC(=O)Nc1ccccc1	nt	93	1%	nt	nt	nt
O=C(N/N=C/c1coc2ccc(Cl)cc2c1=O)c1cc(O)cc(O)c1	-10%	2	-21%	-2%	-21%	-9%
CCN(CC)c1nc2c(c(=O)n(C)c(=O)n2C)n1CCCc1ccccc1	nt	-9	-26%	nt	nt	nt
COC(=O)[C@@H]1[C@@H](CO)[C@@H]2Cn3c(ccc(Br)c3=O)[C@H]1N2S(=O)(=O)c1ccccc1F	nt	-6	nt	nt	nt	nt
CC(C)C[C@H]1CN([C@@H](CC(C)C)CN2CCC[C@@H]2CN2C(=S)NC[C@@H]2Cc2ccc(O)cc2)C(=S)N1CC1CCCCC1	nt	-22	-19%	nt	-11%	-27%
C=CCCC(=O)N1C[C@@H](CO)[C@@H](NC)C[C@H]1c1ccccc1Br	nt	-7	-4%	nt	9%	-2%
Cc1ccc(CS(=O)(=O)c2nc3c(c(N(C)C)n2)CCCC3)cc1	?	-93*	16%	?	?	?
Cc1ccc(C(=O)O/N=C(\N)c2ccccn2)cc1	?	-69*	3.2µM*	?	-1%	7%
CCCC(=O)N1CCN(c2ccc(NC(=O)c3ccc4c(c3)OCCO4)cc2)CC1	8%[46.1 µM]	40	?	7%	-8%	-4%
O=C(NC1CCCc2c1cnn2-c1ccc(F)cc1F)c1ccccc1N1CCOCC1 (stereo unspecified)	?	-75*	-19%	8%	-5%	-15%
FC(F)(F)c1cc(-c2ccccc2)nc(N2CCCCC2)n1	-2%	-9	-1%	-2%	nt	-7%
O=C(Nc1ccccc1)Nc1nnc(CSCc2ccccc2Cl)s1	-2%	?	0%	-5%	?	?
Cc1ccc(Cl)cc1N1CCN(C(=O)Cn2nc(C)n3c(cc4sccc43)c2=O)CC1	5%[46.1 µM]	27	?	nt	-16%	-18%
O=C(O)CC1NC(=S)N(c2ccccc2)C1=O (stereo unspecified)	-4%	4	5%	3%	nt	nt
Nc1cccc2c1C(=O)N(C(=O)/C=C/c1ccc(F)cc1)C2=O	3.2µM*	-5	40µM*	11µM*	?	?
COC(=O)c1ccccc1NCc1cc(=O)oc2cc(O)c(O)cc12	?	0	-9%	?	7.1µM*	?
CCN1C(=O)[C@@H]2[C@H]3[C@H](O)[C@H](O)CC(=NOC[C@H]4O[C@H](c5ccccc5)C=C[C@H]4Oc4ccc(OC)cc4)[C@@H]3CC[C@H]2C1=O	-28%[14.2 µM]	nt	nt	nt	nt	nt
Cc1c(C(=O)N2CCN(c3ncccn3)CC2)oc2ccc(Cl)cc12	nt	-23	?	nt	nt	nt
CON(C)C(=O)/C=C/CCCCNC(=O)OC(C)(C)C	nt	20	-5%	nt	-10%	-19%
